Test results: PubChem BioAssay (EPA / NIEHS)
Activity calls are given as the source filed them. Rule for the calls: active = hit-call score of the fitted dose curve at least 0.9, where 1 is the maximum; inactive = score below 0.9.

Key:
Conditions in all cases: mRNA level, 48 h; actives raise or lower the signal
[1] = read-out: solute carrier (SLC22A1), SLC22A1 (gene 6580); experiment: LTEA_HepaRG_SLC22A1: Life Technologies and Expression Analysis (LTEA) Assay for solute carrier (SLC22A1) using HepaRG (AID 2283524)
Procedure, shortened: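 Human HepaRG cells were plated 48 h, switched to serum-free induction medium, then exposed in duplicate for 48 h to 8-point half-log series from 100 uM in 0.5% DMSO. SLC22A1 mRNA measured by qRT-PCR, normalized to ACTB/GAPDH/POLR2A, fitted bidirectionally versus DMSO.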

[2] = read-out: Pyruvate Dehydrogenase Kinase 4 (PDK4), PDK4 (gene 5166); experiment: LTEA_HepaRG_PDK4: Life Technologies and Expression Analysis (LTEA) Assay for Pyruvate Dehydrogenase Kinase 4 (PDK4) using HepaRG (AID 2283525)
Protocol: (§1) LTEA_HepaRG is a cell based, multiplexed-readout assay that uses HepaRG, a human liver cell line, with measurements taken at 48 hours after chemical dosing on a 96-well plate.LTEA_HepaRG_PDK4 is one of 102 assay component(s) measured in the LTEA HepaRG cell culture assay. It is a marker of Diseases associated with PDK4 including Platelet Glycoprotein Iv Deficiency and Diabetes Mellitus, Noninsulin-Dependent.Data from the assay component LTEA_HepaRG_PDK4 was analyzed into 1 endpoint. This assay endpoint, LTEA_HepaRG_PDK4, was analyzed with bidirectional fitting relative to DMSO as the negative control and baseline of activity. Using a type of inducible reporter, measures of mRNA induction for gain or loss-of-signal activity can be used to understand regulation of transcription factor activity. To generalize the intended target to other relatable targets, this assay endpoint is annotated to the kinase intended target family, where the subfamily is serine/threonine kinase.
(§2) A total of 1060 chemcials from the ToxCast library were tested in eight-point concentration-response experiments. Cell culture and cytotoxicity assays were conducted at Thermo Fisher Scientific's Custom Services facility (Madison, WI). A single lot of human HepaRG cells (Thermo Fisher Scientific, Frederick, MD) was used for the cell culture experiments. 96-well format collagen type I coated plates of human HepaRG cells were prepared using established methods. Briefly, cryopreserved HepaRG cells were thawed, plated at a density of approximately 100,000 cells/well in HepaRG Thaw, Plate, and General Purpose media (HPRG770, Thermo Fisher Scientific), and incubated for 48 hours. […] Fluidigm's 96.96 Dynamic ArrayTM (Fluidigm, Amsterdam, the Netherlands) technology was used for gene expression analyses by quantitative reverse transcription polymerase chain reaction (qRT-PCR, performed by Quintiles/Expression Analysis, Durham, NC)89. […]

[3] = read-out: NAD(P)H dehydrogenase [quinone] 1 (NQO1), NQO1 (gene 1728); experiment: LTEA_HepaRG_NQO1: Life Technologies and Expression Analysis (LTEA) Assay for NAD(P)H dehydrogenase [quinone] 1 (NQO1) using HepaRG (AID 2283526)
Procedure, shortened: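 Differentiated human HepaRG cells in serum-free induction medium, dosed in duplicate for 48 h at 8 half-log concentrations up to 100 uM in 0.5% DMSO. NQO1 mRNA by qRT-PCR normalized to ACTB, GAPDH, POLR2A; bidirectional fit versus DMSO baseline.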

[4] = read-out: Nuclear factor erythroid 2-related factor 2 (Homo sapiens) (UniProt Q16236); experiment: LTEA_HepaRG_NFE2L2: Life Technologies and Expression Analysis (LTEA) Assay for Nuclear factor erythroid 2-related factor 2 (NFE2L2) Transcription Factor using HepaRG (AID 2283527);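 note: TaqMan qRT-PCR transcript level normalised to ACTB GAPDH and POLR2A housekeeping genes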
Procedure, shortened: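 Differentiated human HepaRG cells in serum-free induction medium were exposed for 48 h to eight concentrations (top 100 uM, half-log dilutions, 0.5% DMSO), in duplicate. NFE2L2 mRNA was quantified by TaqMan qRT-PCR, normalized to ACTB, GAPDH and POLR2A, with bidirectional fitting versus DMSO.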

[5] = read-out: succinate dehydrogenase complex iron sulfur subunit B (SDHB), SDHB (gene 6390); experiment: LTEA_HepaRG_SDHB: Life Technologies and Expression Analysis (LTEA) Assay for succinate dehydrogenase complex iron sulfur subunit B (SDHB) using HepaRG (AID 2283528)
Procedure, shortened: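 HepaRG, 48 h exposure, 8-pt half-log series from 100 uM in 0.5% DMSO, duplicates. Readout: SDHB mRNA by Fluidigm qRT-PCR vs housekeeping genes; bidirectional fit relative to DMSO.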

[6] = read-out: Signal transducer and activator of transcription 3 (Homo sapiens) (UniProt P40763); experiment: LTEA_HepaRG_STAT3: Life Technologies and Expression Analysis (LTEA) Assay for Signal transducer and activator of transcription (STAT3) using HepaRG (AID 2283529)
Procedure, shortened: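 Differentiated human HepaRG cells in serum-free induction medium were exposed in duplicate for 48 h to eight half-log concentrations up to 100 uM in 0.5% DMSO. STAT3 mRNA was quantified by TaqMan qRT-PCR, normalized to ACTB, GAPDH and POLR2A, and fitted bidirectionally against DMSO.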

[7] = read-out: solute carrier (SLCO1B1), SLCO1B1 (gene 10599); experiment: LTEA_HepaRG_SLCO1B1: Life Technologies and Expression Analysis (LTEA) Assay for solute carrier (SLCO1B1) using HepaRG (AID 2283530)
Procedure, shortened: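 SLCO1B1 transcript levels were quantified by TaqMan qRT-PCR using three housekeeping genes for normalization. This followed 48 h chemical exposure (100 uM top, half-log, 8 points, 0.5% DMSO) of HepaRG liver cells, with gain or loss fitted relative to DMSO.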

[8] = read-out: sulfotransferase 2A1 (SULT2A1), SULT2A1 (gene 6822); experiment: LTEA_HepaRG_SULT2A1: Life Technologies and Expression Analysis (LTEA) Assay for sulfotransferase 2A1 (SULT2A1) using HepaRG (AID 2283531)
Procedure, shortened: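 Expression change of SULT2A1, by qRT-PCR with three housekeeping-gene normalization, was scored bidirectionally versus DMSO. Cells: differentiated HepaRG, dosed in duplicate for 48 h across 8 points, highest 100 µM, half-log dilution, 0.5% DMSO.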

[9] = read-out: Transforming Growth Factor (TGFA), TGFA (gene 7039); experiment: LTEA_HepaRG_TGFA: Life Technologies and Expression Analysis (LTEA) Assay for Transforming Growth Factor (TGFA) using HepaRG (AID 2283532)
Protocol: as §1, with “plate.LTEA_HepaRG_TGFA” for “plate.LTEA_HepaRG_PDK4”, “Cell proliferation, survival, death.Data” for “Diseases associated with PDK4 including Platelet Glycoprotein Iv Deficiency and Diabetes Mellitus, Noninsulin-Dependent.Data”, “LTEA_HepaRG_TGFA” for “LTEA_HepaRG_PDK4”, “LTEA_HepaRG_TGFA,” for “LTEA_HepaRG_PDK4,”, “growth factor” for “kinase”, “EGF-like domain.” for “serine/threonine kinase.”
as §2

[10] = read-out: Transforming Growth Factor (TGFB1), TGFB1 (gene 7040); experiment: LTEA_HepaRG_TGFB1: Life Technologies and Expression Analysis (LTEA) Assay for Transforming Growth Factor (TGFB1) Transporter using HepaRG (AID 2283533)
Procedure, shortened: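 TGFB1 transcript measured by qRT-PCR with normalisation to three housekeeping genes (ACTB, GAPDH, POLR2A); human HepaRG line treated in duplicate for 48 hr with an 8-point series topping at 100 uM, 0.5% DMSO vehicle, bidirectionally fitted.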

Measured: outcome

Sequence of Nuclear factor erythroid 2-related factor 2 (Homo sapiens) (Q16236 whole entry, looked up): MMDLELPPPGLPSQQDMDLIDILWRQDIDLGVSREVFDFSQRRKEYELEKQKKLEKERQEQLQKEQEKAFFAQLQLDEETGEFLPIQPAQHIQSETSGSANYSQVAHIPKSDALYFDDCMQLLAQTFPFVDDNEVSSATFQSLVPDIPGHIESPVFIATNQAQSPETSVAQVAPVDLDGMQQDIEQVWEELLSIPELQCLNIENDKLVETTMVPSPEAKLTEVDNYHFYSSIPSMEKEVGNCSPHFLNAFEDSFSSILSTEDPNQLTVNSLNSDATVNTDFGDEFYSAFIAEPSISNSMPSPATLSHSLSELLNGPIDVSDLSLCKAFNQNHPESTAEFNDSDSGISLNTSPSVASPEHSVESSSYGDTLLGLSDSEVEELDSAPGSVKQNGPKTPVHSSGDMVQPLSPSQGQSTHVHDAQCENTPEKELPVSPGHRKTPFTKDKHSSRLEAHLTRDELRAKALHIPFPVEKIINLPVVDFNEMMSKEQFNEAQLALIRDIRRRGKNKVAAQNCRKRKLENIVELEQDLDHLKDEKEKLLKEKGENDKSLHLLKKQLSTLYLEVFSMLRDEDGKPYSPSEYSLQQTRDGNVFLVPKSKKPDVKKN
Sequence of Signal transducer and activator of transcription 3 (Homo sapiens) (P40763 whole entry, looked up): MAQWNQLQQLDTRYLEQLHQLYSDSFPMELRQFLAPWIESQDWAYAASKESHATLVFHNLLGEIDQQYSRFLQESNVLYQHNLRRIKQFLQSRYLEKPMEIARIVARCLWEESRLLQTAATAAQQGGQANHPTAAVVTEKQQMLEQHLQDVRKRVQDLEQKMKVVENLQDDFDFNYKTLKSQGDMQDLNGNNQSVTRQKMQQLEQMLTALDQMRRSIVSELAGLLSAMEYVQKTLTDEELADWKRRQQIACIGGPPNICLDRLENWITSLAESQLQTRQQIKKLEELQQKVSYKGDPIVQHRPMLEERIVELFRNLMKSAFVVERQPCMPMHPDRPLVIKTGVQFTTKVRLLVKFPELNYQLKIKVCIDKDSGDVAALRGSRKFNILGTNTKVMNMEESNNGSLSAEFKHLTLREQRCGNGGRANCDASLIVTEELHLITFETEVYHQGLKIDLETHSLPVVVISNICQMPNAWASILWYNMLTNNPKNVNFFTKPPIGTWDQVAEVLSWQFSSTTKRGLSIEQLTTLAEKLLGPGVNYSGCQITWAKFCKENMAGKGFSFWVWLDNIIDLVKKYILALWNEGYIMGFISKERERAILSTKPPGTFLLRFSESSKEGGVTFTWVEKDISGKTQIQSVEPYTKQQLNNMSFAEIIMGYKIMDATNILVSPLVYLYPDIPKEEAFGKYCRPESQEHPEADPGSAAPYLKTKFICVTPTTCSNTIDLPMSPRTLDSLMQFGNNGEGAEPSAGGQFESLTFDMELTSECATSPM

Nc1ccc(C(=O)O)cc1
inactive: [1] | [2] | [3] | [4] | [5] | [6] | [7] | [8] | [9] | [10]

C1CNCCN1
inactive: [1] | [2] | [3] | [4] | [5] | [6] | [7] | [8] | [9] | [10]

Cc1ccc([N+](=O)[O-])cc1N
inactive: [1] | [2] | [3] | [4] | [5] | [6] | [7] | [8] | [9] | [10]
